Results on 13 compounds are retold here after PubChem BioAssay (Tox21).

Assay [1] is described as follows: qHTS RealTime-Glo MT Cell Viability Assay in HEK293 cells - 0 hour (AID 1224880). Note: top concentration of the series differs between compounds; nearly all actives have a fitted effect of over 45% in size. The method in brief: (§1)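 HEK293 + NanoLuc + prosubstrate, 600 cells/well; 5 h, 37 C/5% CO2; compound 23 nL in DMSO by pintool; 37 C; luminescence read at 0, 8, 16, 24, 32 and 40 h time points.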
A general note: In qHTS, concentration-response curves come from the screen itself.

Assay [2] in a line: A CellTox Green Cytotoxicity Assay to monitor cytotoxicity in HEK293 cells - 32 hour (AID 1224881). Note: nearly all actives have a fitted effect of over 40% in size. The method in brief: (§2)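 Tox21 screen in HEK293: membrane-impermeant cyanine dye fluoresces on binding dead-cell DNA; compound pinned 5 h post-seeding, plates held at 37 C, signal read repeatedly through 40 h.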
A short description of assay [3]: A CellTox Green Cytotoxicity Assay to monitor cytotoxicity in HepG2 cells - 0 hour (AID 1224882). Note: nearly all actives have a fitted effect of over 35% in size. The method in brief: (§3)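 Measurements at 0, 8, 16, 24, 32 and 40 h of treatment captured CellTox Green fluorescence in HepG2 cells that had been co-plated with reagent and preincubated 5 h at 37 C/5% CO2.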
A short description of assay [4]: A CellTox Green Cytotoxicity Assay to monitor cytotoxicity in HepG2 cells - 32 hour (AID 1224883). Note: nearly all actives have a fitted effect of over 50% in size. The method in brief: as §3
The nature of assay [5]: A CellTox Green Cytotoxicity Assay to monitor cytotoxicity in HEK293 cells - 8 hour (AID 1224884). Note: nearly all actives have a fitted effect of over 35% in size. The method in brief:
as §2

The nature of assay [6]: qHTS RealTime-Glo MT Cell Viability Assay in HepG2 cells - 16 hour (AID 1224885). Note: nearly all actives have a fitted effect of over 50% in size. The method in brief:
(§4)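 Tox21 10K library screened in qHTS format on HepG2 cells carrying RealTime-Glo reagents. Compounds were added after a 5 h preincubation, and the luminescent signal from continuous culture was measured repeatedly during 40 h treatment.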

Assay [7] is described as follows: qHTS RealTime-Glo MT Cell Viability Assay in HEK293 cells - 24 hour (AID 1224886). Note: top concentration of the series differs between compounds; nearly all actives have a fitted effect of over 50% in size. The method in brief: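 Luminescence generated by NanoLuc from substrate produced by living HEK293 cells served as the viability signal. Each value reflects the reading at its stated time point during continuous 40 h compound exposure at 37 C.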
Assay [8] in a line: qHTS RealTime-Glo MT Cell Viability Assay in HEK293 cells - 8 hour (AID 1224887). Note: top concentration of the series differs between compounds; nearly all actives have a fitted effect of over 50% in size. The method in brief: as §1
The nature of assay [9]: A CellTox Green Cytotoxicity Assay to monitor cytotoxicity in HEK293 cells - 16 hour (AID 1224888). Note: nearly all actives have a fitted effect of over 35% in size. The method in brief: as §2
Assay [10] can be described thus: qHTS RealTime-Glo MT Cell Viability Assay in HepG2 cells - 0 hour (AID 1224889). Note: nearly all actives have a fitted effect of over 50% in size. The method in brief: as §4
Assay [11] is described as follows: A CellTox Green Cytotoxicity Assay to monitor cytotoxicity in HepG2 cells - 8 hour (AID 1224890). Note: nearly all actives have a fitted effect of over 45% in size. The method in brief: as §3
Assay [12] is described as follows: qHTS assay to identify small molecule antagonists of the estrogen receptor alpha (ER-alpha) signaling pathway using the BG1 cell line in the presence of 0.1 nM 17-beta-estradiol - cell viability counter screen (AID 1259241). Note: nearly all actives have a fitted effect of over 40% in size. The method in brief: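 Live-cell protease activity (CellTiter-Fluor fluorescence, 30 min) was read in the same wells after VM7Luc4E2 cells had been exposed to compounds with 0.1 nM 17beta-estradiol for 22 hr at 37C.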

Assay [13] in a line: qHTS assay to identify small molecule phospholipidosis (PLD) inducers (AID 1259344; active = well fitted curve in the direction sought with a large enough effect; an effect the other way counts as inactive or inconclusive). The method in brief:
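Accumulated phospholipid, stained red by LipidTOX during 24 h compound treatment of HepG2 cells at 37 C, is quantified from images as pit number and intensity, normalised per cell using Hoechst-stained nuclei.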

Assay [14] in a line: qHTS assay to identify small molecule HDAC inhibitors (AID 1259364). For activity change, negative = inhibition: top concentration of the series differs between compounds. Note: potency is the fitted concentration of half-maximal effect.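 Note: wild-type HCT-116 cells with endogenous class I/II HDAC activity; nearly all actives have a fitted effect of over 45% in size.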 The method in brief:
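Screening used wild-type human colon HCT-116 cells incubated overnight, dosed with compounds for 2 hours, and assayed with a homogeneous luminogenic HDAC I/II reagent for 30 minutes at room temperature.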

Assay [15] can be described thus: qHTS assay to identify small molecule HDAC inhibitors - cell viability counter screen (AID 1259365). The method in brief:
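HCT-116 (wild type), 1,500 cells/well, overnight 37C/5% CO2; compound in DMSO 2hr; CellTiter-Glo 30min RT; luminescence read.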

Assay [16] is described as follows: qHTS assay to identify small molecule agonists of the sonic hedgehog signaling (Shh) pathway - cell viability counter screen (AID 1259366). Note: nearly all actives have a fitted effect of over 50% in size. The method in brief:
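CellTiter-Fluor fluorescence read-out, 1 hr at 37C, added after 23hr compound exposure. Cells: 3T3 Gli1-Luc, an NIH/3T3 clone with stably integrated Gli1-Luc reporter, plated 4hr before compound.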

Assay [17] can be described thus: qHTS assay to identify small molecule antagonists of the sonic hedgehog signaling (Shh) pathway - cell viability counter screen (AID 1259367). Note: nearly all actives have a fitted effect of over 55% in size. The method in brief: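 CellTiter-Fluor signal in conditioned medium-stimulated 3T3 Gli1-Luc cells, 23 hr compound exposure, 37C.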
Assay [18] deals with Estrogen receptor (Homo sapiens) (UniProt P03372). Put plainly: qHTS assay to identify small molecule antagonists of the estrogen receptor alpha (ER-alpha) signaling pathway using the BG1 cell line in the presence of 0.1 nM 17-beta-estradiol (AID 1259244). Note: nearly all actives have a fitted effect of over 50% in size. The method in brief: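 Compounds were tested against 0.1 nM (final) 17beta-estradiol in VM7Luc4E2 cells, which express full-length ER-alpha and an ERE-luciferase reporter; luminescence was recorded following 22 h exposure.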

The nature of assay [19]: qHTS assay to identify small molecule antagonists of the androgen receptor (AR) signaling pathway using the MDA cell line in the presence of 0.5 nM R1881 - cell viability counter screen (AID 1259242). Note: nearly all actives have a fitted effect of over 45% in size. The method in brief: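 Concentration-response screen of compounds for toxicity in MDA-kb2 reporter cells: 16 hr at 37C with 0.5 nM R1881, endpoint live-cell protease fluorescence measured in the reporter wells.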

Molecules are shown by their SMILES. Unmarked numbers belong to inactive results. Records with an inconclusive call do not appear. Calls of active or inactive are those of the source. Unless noted, calls come from the whole dose curve; as a rule, active = well fitted curve in the direction sought with a large enough effect in the repeat runs; inconclusive = weak or mixed curves; inactive = no such curve, though single readings can be large; an effect the other way counts as inactive or inconclusive.
% is set by controls: 0 for no effect and ±100 for the full control effect.

Sequence of Estrogen receptor (Homo sapiens) (P03372 whole entry, looked up): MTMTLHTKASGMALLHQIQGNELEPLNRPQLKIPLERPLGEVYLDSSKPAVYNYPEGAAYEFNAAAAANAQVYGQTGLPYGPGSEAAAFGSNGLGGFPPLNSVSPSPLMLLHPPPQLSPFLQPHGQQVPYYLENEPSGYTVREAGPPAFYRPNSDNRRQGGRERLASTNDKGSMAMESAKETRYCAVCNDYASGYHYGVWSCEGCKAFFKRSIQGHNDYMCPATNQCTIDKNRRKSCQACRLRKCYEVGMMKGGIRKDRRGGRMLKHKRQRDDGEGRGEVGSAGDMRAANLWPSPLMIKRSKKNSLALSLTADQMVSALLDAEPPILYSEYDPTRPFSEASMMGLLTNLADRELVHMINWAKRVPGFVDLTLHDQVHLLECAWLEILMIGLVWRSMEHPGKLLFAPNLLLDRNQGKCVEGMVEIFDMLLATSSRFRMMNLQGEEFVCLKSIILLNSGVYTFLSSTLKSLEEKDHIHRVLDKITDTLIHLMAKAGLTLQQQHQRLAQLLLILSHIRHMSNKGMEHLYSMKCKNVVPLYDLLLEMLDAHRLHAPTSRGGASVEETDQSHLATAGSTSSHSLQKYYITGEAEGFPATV

`COc1cc(C)c(Cc2cnc(N)nc2N)cc1OC`: the Potency result in [1], in assay [2], in assay [3], in assay [4], in assay [5] and in assay [7] was “inactive” each time. Moreover, the Potency entry in [8], in assay [9], in [10], in assay [11], in assay [12] and in assay [13] was “inactive” throughout. Further, the Potency result in assay [14], in assay [16] and in assay [17] was “inactive” throughout. Also, the result in assay [6] and in assay [15] was inactive.

For the compound `c1ccc(-c2ccc(-c3ccccc3)cc2)cc1`, the activity change, negative = cytotoxicity in assay [1] was 1.15% [at 15.8 µM]; in [7], 0.629% [at 15.8 µM]; in assay [8], 0.793% [at 15.8 µM]; in assay [10], -2.66% [at 15.8 µM]; in assay [12], 0.519% [at 19 µM]; in [15], 0.606% [at 19 µM]. Also, the cytotoxicity increase is -3.83% [at 15.8 µM] in [2], 2.09% [at 15.8 µM] in [4], -5.69% [at 15.8 µM] in assay [5] and -1.41% [at 15.8 µM] in [11]. Besides, the cytotoxicity in assay [3] is 0.432% [at 15.8 µM]. For the same compound, the activity change, negative = cytotoxic in [6] is 0.423% [at 15.8 µM]. Further, the activity change in assay [9] is -4.6% [at 15.8 µM, hits give high values]. For the same compound, the activity change, negative = inhibition in assay [18] is 56.5% [at 19 µM]. The Potency in assay [14] is 4.45 µM (active). Further, the viability change, negative = cytotoxic in [16] is 0.865% [at 19 µM]; in assay [17], -1.08% [at 19 µM].

Consider `O=P(c1ccccc1)(c1ccccc1)c1ccccc1`, for which the Potency result in assay [1], in [2], in assay [3], in assay [4], in [5] and in [7] was “inactive” in each case. Moreover, the Potency entry in assay [8], in [10], in assay [11], in [12], in assay [19] and in assay [18] was “inactive” throughout. Besides, the Potency entry in [14] and in assay [16] was “inactive” in each case. Further, the compound was called inactive in assay [6] and in assay [15].

As to `C1CCN(CN2CCCCC2)CC1`, the Potency result in assay [1], in assay [2], in assay [3], in assay [4], in [5] and in assay [7] was “inactive” in each case. Moreover, the Potency result in assay [8], in assay [9], in assay [10], in assay [11], in assay [12] and in [18] was “inactive” throughout. Moreover, the Potency entry in assay [14], in assay [16] and in [17] was “inactive” in each case. Further, the compound was called inactive in assay [6] and in assay [15].

With `CCC(=O)O[C@]1(C(=O)COC)[C@@H](C)C[C@H]2[C@@H]3CCC4=CC(=O)C=C[C@]4(C)C3(F)[C@@H](O)C[C@@]21C` (some centres undefined), the Potency entry in assay [1], in [2], in [3], in [4], in assay [5] and in assay [7] was “inactive” throughout. For the same compound, the Potency entry in assay [8], in [9], in assay [10], in assay [11], in [12] and in [14] was “inactive” throughout. For the same compound, the Potency result in [16] and in [17] was “inactive” each time. For the same compound, the result in assay [6] and in assay [15] was inactive.

As for `Nc1ncnc2c1ncn2[C@@H]1O[C@H](CO)[C@@H](O)[C@H]1O`, the Potency result in assay [1], in assay [2], in assay [3], in assay [4], in [5] and in assay [7] was “inactive” throughout. Also, the Potency result in [8], in assay [9], in assay [10], in [11], in [19] and in [13] was “inactive” in each case. Also, the Potency entry in assay [14], in assay [16] and in assay [17] was “inactive” in each case. The outcome in assay [6] and in assay [15] was inactive.

For `CC(=O)Oc1cccc2c1C(=O)c1c(OC(C)=O)cc(C(=O)O)cc1C2=O`, the Potency result in assay [1], in assay [2], in assay [3], in assay [4], in [5] and in assay [7] was “inactive” in each case. Also, the Potency result in [8], in assay [9], in assay [10], in assay [11], in assay [13] and in assay [14] was “inactive” throughout. The Potency result in assay [16] and in [17] was “inactive” throughout. In addition, the call in [6] was inactive.

For the compound `C[C@H]1C[C@H]2[C@@H]3CCC4=CC(=O)C=C[C@]4(C)[C@@]3(F)[C@@H](O)C[C@]2(C)[C@@]1(O)C(=O)COP(=O)(O)O`, the Potency entry in assay [1], in assay [2], in [3], in [4], in assay [5] and in assay [7] was “inactive” each time. The Potency result in assay [8], in assay [9], in [11], in assay [12], in assay [18] and in assay [14] was “inactive” in each case. Also, the Potency entry in [16] was “inactive”. Also, the compound was classed as inactive in assay [6] and in assay [15].

As for `CC(=O)c1cccnc1`, the Potency result in assay [1], in [2], in assay [3], in [4], in assay [5] and in assay [7] was “inactive” in each case. For the same compound, the Potency entry in assay [8], in [10], in [11], in [12], in assay [19] and in assay [18] was “inactive” each time. Moreover, the Potency result in [16] and in assay [17] was “inactive” each time. In addition, the compound was called inactive in assay [6].

Consider `O=C1c2ccccc2C(=O)c2c1ccc(O)c2O`, for which the Potency result in assay [1], in assay [2], in assay [3], in assay [4], in assay [5] and in [7] was “inactive” throughout. Also, the Potency entry in assay [8], in [9], in [10], in assay [11], in assay [13] and in assay [17] was “inactive” in each case. For the same compound, the compound was called inactive in [6]. Besides, in assay [14], the Potency is 29.8 µM (active).

As to `SCCOCCOCCS`, the Potency result in assay [1], in [2], in [3], in assay [4], in [5] and in [7] was “inactive” each time. Also, the Potency result in assay [10], in assay [11], in [12], in [19], in assay [18] and in assay [16] was “inactive” each time. Also, the outcome in assay [6] and in [15] was inactive.

As to `COC(=O)C(C)(C)C`, the Potency result in [1], in [2], in assay [3], in assay [4], in assay [5] and in assay [8] was “inactive” in each case. The Potency result in [9], in assay [10], in [11], in assay [12], in assay [19] and in assay [14] was “inactive” in each case. Further, the Potency result in [16] is “inactive”. The compound was called inactive in assay [6] and in assay [15].

As to `COC(=O)Cc1cccc2ccccc12`, the Potency result in assay [1], in [2], in assay [3], in assay [4], in assay [5] and in assay [7] was “inactive” in each case. Moreover, the Potency entry in assay [8], in [9], in [10], in assay [11], in assay [12] and in [19] was “inactive” throughout. The Potency entry in assay [18], in [16] and in [17] was “inactive” throughout. In assay [15], the outcome was inactive.
